Results from PubChem BioAssay AID1159580 (chemical genetic matrix, 2015).
Values joined by “and” are separate entries in the source; they are usually repeats but may differ in a detail not shown here. Equal entries are not always repeated. In all, about 5,500 compounds went through this assay and about 2,000 (36%) were called active. Not shown: some 18% with an inconclusive outcome. No stated cut-off is given here; in the data, active means normalized growth mostly below about 0.91 (no sharp cut-off); inconclusive means no clear call, values can overlap the other calls; inactive means mostly above about 0.92. The list shows a part of the results.

Assay: chemical genetic growth profiling, strain panel (AID 1159580);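 further: tested at 20 µM; growth read once vehicle control cultures reached saturation at 30 °C; 1 = growth at the plate median or of vehicle wells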
Conditions: S. cerevisiae deletion strains, growth OD

Measured: normalized growth

Cc1c(O)c(O)cc2c1CC=C1[C@@]2(C)CC[C@@]2(C)C3C[C@](C)(C(=O)O)CC[C@]3(C)CC[C@]12C (stereo partly specified)
active: locus YAL021C, strain ccr4, stronger effect = lower value 0.711 | locus YAL026C, strain drs2, stronger effect = lower value 0.422 | locus YAL030W, strain snc1, stronger effect = lower value 0.541 | locus YBL061C, strain skt5, stronger effect = lower value 0.533 | locus YBR009C, strain hhf1, stronger effect = lower value 0.265 | locus YBR023C, strain chs3, stronger effect = lower value 0.471 | locus YBR171W, strain sec66, stronger effect = lower value 0.842 | locus YBR231C, strain swc5, stronger effect = lower value 0.326 | locus YBR279W, strain paf1, stronger effect = lower value 0.41 | locus YCL011C, strain gbp2, stronger effect = lower value 0.377 | locus YCL016C, strain dcc1, stronger effect = lower value 0.571 | locus YCL061C, strain MRC1, stronger effect = lower value 0.635 | locus YCL069W, strain vba3, stronger effect = lower value 0.668 | locus YCR088W, strain abp1, stronger effect = lower value 0.738 | locus YDL005C, strain med2, stronger effect = lower value 0.413 | locus YDL040C, strain nat1, stronger effect = lower value 0.738 | locus YDL192W, strain arf1, stronger effect = lower value 0.889 | locus YDR001C, strain nth1, stronger effect = lower value 0.766 | locus YDR069C, strain doa4, stronger effect = lower value 0.459 | locus YDR137W, strain rgp1, stronger effect = lower value 0.269 | locus YDR159W, strain sac3, stronger effect = lower value 0.465 | locus YDR162C, strain NBP2, stronger effect = lower value 0.803 | locus YDR195W, strain ref2 0.548 | locus YDR297W, strain sur2, stronger effect = lower value 0.479 | locus YDR318W, strain mcm21, stronger effect = lower value 0.917 | locus YDR334W, strain swr1, stronger effect = lower value 0.338 | locus YDR335W, strain msn5, stronger effect = lower value 0.698 | locus YDR392W, strain spt3, stronger effect = lower value 0.125 | locus YEL003W, strain gim4, stronger effect = lower value 0.416 | locus YEL037C, strain rad23, stronger effect = lower value 0.71 | locus YEL061C, strain CIN8 (second series), stronger effect = lower value 0.701 | locus YEL061C, strain CIN8, stronger effect = lower value 0.906 | locus YER015W, strain faa2, stronger effect = lower value 0.491 | locus YER016W, strain bim1, stronger effect = lower value 0.612 | locus YER111C, strain swi4, stronger effect = lower value 0.581 | locus YER155C, strain BEM2 (second series), stronger effect = lower value 0.348 | locus YER155C, strain BEM2, stronger effect = lower value 0.767 | locus YFR010W, strain ubp6, stronger effect = lower value 0.561 | locus YGL167C, strain pmr1, stronger effect = lower value 0.738 | locus YGL173C, strain kem1, stronger effect = lower value 0.31 | locus YGL227W, strain vid30, stronger effect = lower value 0.854 | locus YGL240W, strain doc1, stronger effect = lower value 0.605 | locus YGL248W, strain PDE1, stronger effect = lower value 0.845 | locus YGL253W, strain hxk2, stronger effect = lower value 0.37 | locus YHR013C, strain ard1, stronger effect = lower value 0.203 | locus YHR027C, strain rpn1, stronger effect = lower value 0.45 | locus YHR129C, strain ARP1, stronger effect = lower value 0.838 | locus YHR142W, strain chs7, stronger effect = lower value 0.387 | locus YIL066C, strain RNR3, stronger effect = lower value 0.801 | locus YJL092W, strain hpr5, stronger effect = lower value 0.686 | locus YJL095W, strain BCK1 (second series), stronger effect = lower value 0.405 | locus YJL095W, strain BCK1, stronger effect = lower value 0.784 and 0.865 | locus YJL115W, strain asf1, stronger effect = lower value 0.741 | locus YJL129C, strain trk1, stronger effect = lower value 0.482 | locus YJL154C, strain vps35, stronger effect = lower value 0.689 | locus YJL164C, strain tpk1, stronger effect = lower value 0.289 | locus YJL166W, strain qcr8, stronger effect = lower value 0.233 | locus YJL187C, strain SWE1, stronger effect = lower value 0.457
inactive: locus YBR021W, strain FUR4, stronger effect = lower value 1 | locus YBR229C, strain ROT2, stronger effect = lower value 0.966 | locus YCL029C, strain bik1, stronger effect = lower value 0.947 | locus YDL035C, strain GPR1, stronger effect = lower value 0.872 | locus YDL074C, strain BRE1, stronger effect = lower value 0.797 | locus YDL101C, strain DUN1, stronger effect = lower value 0.924 | locus YDL185W, strain tfp1, stronger effect = lower value 1.01 | locus YDR101C, strain arx1, stronger effect = lower value 0.962 | locus YDR150W, strain NUM1, stronger effect = lower value 0.959 | locus YDR388W, stronger effect = lower value 0.962 | locus YDR502C, strain sam2, stronger effect = lower value 0.929 | locus YER110C, stronger effect = lower value 1 | locus YER167W, strain BCK2, stronger effect = lower value 0.921 | locus YGL078C, strain dbp3, stronger effect = lower value 0.977 | locus YGL086W, strain mad1, stronger effect = lower value 0.936 | locus YGR135W, strain pre9, stronger effect = lower value 0.936 | locus YGR252W, strain gcn5, stronger effect = lower value 0.873 | locus YHR030C, strain SLT2, stronger effect = lower value 0.947 and 0.918 | locus YHR079C, strain IRE1 (second series), stronger effect = lower value 0.976 | locus YHR079C, strain IRE1, stronger effect = lower value 0.945 | locus YHR094C, strain hxt1, stronger effect = lower value 0.988 | locus YHR200W, strain rpn10, stronger effect = lower value 0.964 | locus YIL073C, strain SPO22, stronger effect = lower value 0.863 | locus YIL125W, strain kgd1, stronger effect = lower value 0.942 | locus YIR030C, strain dcg1, stronger effect = lower value 0.958 | locus YJL134W, strain LCB3, stronger effect = lower value 0.967 | locus YJL168C, strain set2, stronger effect = lower value 0.979 | locus YJL187C, strain SWE1 (second series), stronger effect = lower value 0.897
